Assay results from PubChem BioAssay (NCATS).
Several values for one entry are separate records, joined by “and”; a condition that tells them apart may be missing. Equal values may be shown once. A number with no mark means an inactive call. Inconclusive results are not listed. Activity calls are given as the source filed them. Unless noted, calls come from the whole dose curve; as a rule, active = well fitted curve in the direction sought with a large enough effect; inconclusive = small, poorly fitted or top-dose-only effect, or another doubt; inactive = no such curve, though single readings can be large; an effect the other way counts as inactive or inconclusive.

How the values were obtained:
[1] = tested on: Tov112D; experiment: Primary qHTS to identify gynecologic anti-cancer compounds using libraries of approved drugs and bioactive compounds (AID 1345084); conditions: Gynecologic cancer cell panel viability, ATPlite luminescence, 48 h; series mostly up to 57.5 µM; note: nearly all actives have a fitted effect of over 55% in size; note: potency is the fitted concentration of half-maximal effect
Procedure, shortened: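 Five-concentration response, 48 h; readout is ATP-driven luciferase luminescence.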

[2] = Drug repurposing screens with cells derived from glioblastoma tumor samples (AID 1345199); conditions: GBM patient neurospheres viability, ATP luminescence, 48 h; note: nearly all actives have a fitted effect of over 40% in size; note: potency is the fitted concentration of half-maximal effect; for activity, negative = cell killing: % is set by controls: 0 for no effect and ±100 for the full control effect
Procedure, shortened: (§1)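 Primary testing used CD133+ neurospheres from four GBM patients, seven concentrations, 48 h exposure and ATP-based viability; confirmation added three slower-growing patient lines.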

[3] = tested on: astro; experiment: as above; conditions: viability, ATP luminescence, 48 h; series mostly up to 45.9 µM
Procedure, shortened: as §1

[4] = qHTS assay to identify inhibitors of the type 1 interferon - major histocompatibility complex class I in skeletal muscle: Counter screen cell viability and HiBit confirmation (AID 1347412); conditions: iHSKM muscle cells + IFN-b, HiBiT or CellTiter-Glo, 24 h; for activity change, negative = inhibition: at 45.9 µM (top of the series); note: potency is the fitted concentration of half-maximal effect; for activity change, negative = inhibition: % is set by controls: 0 for no effect and ±100 for the full control effect; for all read-outs here: nearly all actives have a fitted effect of over 60% in size
Procedure, shortened: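 After 24 h with human IFN-beta (4 ng/ml) and compound titrations (top 46 uM final, 1:3, 12 points), HLA-B HiBit myoblasts were lysed for either Nano-Glo HiBiT luminescence or CellTiter Glo viability on paired plates.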

[5] = target: Nuclear receptor subfamily 1 group I member 2 (Rattus norvegicus) (UniProt Q9R1A7); experiment: qHTS assay for small molecule activators of the rat pregnane X receptor (rPXR) signaling pathway (AID 651751; call rule not given here; note: 0% is about no effect); conditions: rPXR reporter cells, luciferase (One-Glo), 24 h
Sequence of Nuclear receptor subfamily 1 group I member 2 (Rattus norvegicus) (Q9R1A7 whole entry, looked up): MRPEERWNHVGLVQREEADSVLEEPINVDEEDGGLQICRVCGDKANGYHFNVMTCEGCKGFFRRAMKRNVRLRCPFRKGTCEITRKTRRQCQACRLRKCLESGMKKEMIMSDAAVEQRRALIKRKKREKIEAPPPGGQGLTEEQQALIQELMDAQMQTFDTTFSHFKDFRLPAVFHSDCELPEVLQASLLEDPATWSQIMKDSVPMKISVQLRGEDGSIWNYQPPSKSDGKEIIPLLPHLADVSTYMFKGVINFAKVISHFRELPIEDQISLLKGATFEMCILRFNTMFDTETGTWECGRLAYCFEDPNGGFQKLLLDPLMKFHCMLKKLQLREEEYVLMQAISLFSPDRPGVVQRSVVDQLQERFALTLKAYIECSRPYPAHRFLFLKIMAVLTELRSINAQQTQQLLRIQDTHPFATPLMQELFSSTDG

[6] = qHTS assay for small molecule activators of the human pregnane X receptor (PXR) signaling pathway (AID 720659; call rule not given here; note: 0% is about no effect)
[7] = at 46.1 µM (top of the series), tumour line C
[8] = at 45.9 µM (top of the series), tumour line B
[9] = at 45.9 µM (top of the series), tumour line D
[10] = at 46 µM (top of the series), tumour line A

For `CC(C)(C)c1ccc(C(O)CCCN2CCC(C(O)(c3ccccc3)c3ccccc3)CC2)cc1` (configuration not stated), which Potency [1] is on record?
The Potency was “inactive”.

And the activity, negative = cell killing [2, 7]?
Its activity, negative = cell killing is -2.38%.

And the Potency ([2]; tumour line A)?
Its Potency is 5.01 µM (active).

What about the Potency ([2]; tumour line B) of the same molecule?
The Potency was 11.2 µM (active).

What about the Potency ([2]; tumour line D) of the same molecule?
Its Potency is 10 µM (active).

What about the Potency [3] of the same molecule?
Its Potency is 35.5 µM (active) and 20 µM (active).

What about the Potency ([4]; Viability) of the same molecule?
The Potency was 22.2 µM (active).

What does the source list for `O=C(CCCCCCC(=O)Nc1ccccc1)NO`?
Potency [1]: 7.08 µM (active) and 11.2 µM (active); Potency ([4]; HiBiT): 3.52 µM (active); activity change, negative = inhibition ([4]; Viability): 2.12%

With `O=C(NCc1ccccc1)c1csc(Nc2ccncn2)n1` as the molecule, how does the Potency [1] read?
The Potency was “inactive”.

What about the Potency ([4]; HiBiT) of the same molecule?
Its Potency is 9.91 µM (active).

And the activity change, negative = inhibition ([4]; Viability)?
Its activity change, negative = inhibition is -20.4%.

Which Potency [1] does the source give for `CC(=O)c1ccc(S(=O)(=O)NC(=O)NC2CCCCC2)cc1` here?
The Potency was “inactive”.

And the activity, negative = cell killing [2, 8]?
Its activity, negative = cell killing is -1.16%.

And the activity, negative = cell killing [2, 9]?
The activity, negative = cell killing was 0.333%.

And the activity, negative = cell killing [2, 10]?
Its activity, negative = cell killing is -21.5%.

What about the activity, negative = cell killing [2, 7] of the same molecule?
Its activity, negative = cell killing is -21%.

And the max response [5]?
The max response was -0.823% and -0.02%.

And the outcome [6]?
Its outcome is “inactive”.

With `O=C(O)Cc1cccc2ccccc12` as the molecule, how does the Potency [1] read?
The Potency was “inactive”.

What about the activity, negative = cell killing [2, 8] of the same molecule?
Its activity, negative = cell killing is -11.6%.

What about the activity, negative = cell killing [2, 9] of the same molecule?
The activity, negative = cell killing was 18.7%.

And the activity, negative = cell killing [2, 10]?
The activity, negative = cell killing was -19.6%.

What about the activity, negative = cell killing [2, 7] of the same molecule?
The activity, negative = cell killing was -6.29%.

What about the activity, negative = cell killing ([2]; at 91.6 µM (top of the series), tumour line A) of the same molecule?
Its activity, negative = cell killing is -29.8%.

And the activity, negative = cell killing ([2]; at 91.6 µM (top of the series), tumour line B)?
Its activity, negative = cell killing is 9.54%.

What about the activity, negative = cell killing ([2]; at 91.6 µM (top of the series), tumour line D) of the same molecule?
Its activity, negative = cell killing is -15.1%.

And the activity, negative = cell killing ([2]; at 99.2 µM (top of the series), tumour line C)?
The activity, negative = cell killing was 10.5%.

And the max response [5]?
Its max response is -1.12% and -1.15%.

And the outcome [6]?
Its outcome is “inactive”.

What does the source list for `CNC1CCC(N(Cc2cccc(-c3ccncc3)c2)C(=O)c2sc3c(F)ccc(F)c3c2Cl)CC1` (configuration not stated)?
Potency [1]: inactive; activity change, negative = inhibition ([4]; HiBiT): -27.3%

What does the source list for `CC(=O)N[C@@H](CS)C(=O)O`?
Potency [1]: inactive; activity, negative = cell killing [2, 8]: -7.88%; activity, negative = cell killing [2, 9]: -1.21%; activity, negative = cell killing [2, 10]: -28.2%; activity, negative = cell killing [2, 7]: -14.2%; outcome [6]: inactive

For `O=c1[nH]cnc2c1ncn2[C@H]1CC[C@@H](CO)O1`, which Potency [1] is on record?
The Potency was “inactive”.

What about the activity, negative = cell killing [2, 8] of the same molecule?
Its activity, negative = cell killing is -2.39%.

What about the activity, negative = cell killing [2, 9] of the same molecule?
The activity, negative = cell killing was 8.81%.

And the activity, negative = cell killing [2, 10]?
Its activity, negative = cell killing is -25.7%.

What about the activity, negative = cell killing [2, 7] of the same molecule?
The activity, negative = cell killing was -15.1%.

And the max response [5]?
Its max response is -1.01% and 3.56%.

What about the outcome [6] of the same molecule?
The outcome was “inactive”.

With `CC(=O)O[C@]1(C(C)=O)CC[C@H]2[C@@H]3C=C(Cl)C4=CC(=O)[C@@H]5C[C@@H]5[C@]4(C)[C@H]3CC[C@@]21C` as the molecule, how does the Potency [1] read?
The Potency was “inactive”.

What about the activity, negative = cell killing [2, 8] of the same molecule?
Its activity, negative = cell killing is -17.9%.

And the activity, negative = cell killing [2, 9]?
The activity, negative = cell killing was -23%.

And the activity, negative = cell killing [2, 7]?
The activity, negative = cell killing was 2.8%.

What about the outcome [6] of the same molecule?
The outcome was “inactive”.

Which Potency [1] does the source give for `CCS(=O)(=O)N1CC(CC#N)(n2cc(-c3ncnc4[nH]ccc34)cn2)C1` here?
The Potency was “inactive”.

What about the activity change, negative = inhibition ([4]; Viability) of the same molecule?
The activity change, negative = inhibition was -4.12%.

Which results are given for `CN(C)CCC(c1ccccc1)c1ccccn1` (configuration not stated)?
Potency [1]: inactive; activity, negative = cell killing [2, 8]: -6.99%; activity, negative = cell killing [2, 9]: -4.75%; activity, negative = cell killing [2, 10]: -22.4%; activity, negative = cell killing [2, 7]: -14.6%; max response [5]: 2.3%; outcome [6]: inactive

With `CC(C)OC(=O)C(C)(C)Oc1ccc(C(=O)c2ccc(Cl)cc2)cc1` as the molecule, how does the Potency [1] read?
The Potency was “inactive”.

And the activity, negative = cell killing [2, 8]?
The activity, negative = cell killing was -21.9%.

What about the Potency ([2]; tumour line A) of the same molecule?
Its Potency is 11.2 µM (active).

And the max response [5]?
Its max response is -0.28%.

Which results are given for `C[C@@H](O)[C@H]1C(=O)N2C(C(=O)O)=C(S[C@@H]3CN[C@H](C(=O)N(C)C)C3)[C@H](C)[C@H]12`?
Potency [1]: inactive; activity, negative = cell killing [2, 8]: -4.52%; activity, negative = cell killing [2, 9]: 4.08%; activity, negative = cell killing [2, 10]: -23.7%; activity, negative = cell killing [2, 7]: -22.4%

With `CCn1cc(C(=O)O)c(=O)c2ccc(C)nc21` as the molecule, how does the Potency [1] read?
The Potency was “inactive”.

What about the activity, negative = cell killing [2, 8] of the same molecule?
The activity, negative = cell killing was -0.634%.

What about the activity, negative = cell killing [2, 9] of the same molecule?
The activity, negative = cell killing was -3.73%.

What about the activity, negative = cell killing [2, 7] of the same molecule?
The activity, negative = cell killing was -15.1%.

What about the outcome [6] of the same molecule?
Its outcome is “inactive”.

What does the source list for `O=C(Nc1ccccc1-c1cn2c(CN3CCNCC3)csc2n1)c1cnc2ccccc2n1`?
Potency [1]: inactive; Potency ([4]; HiBiT): 11.1 µM (active); Potency ([4]; Viability): 15.7 µM (active)

Which results are given for `C[N+](C)(C)CCCCCC[N+](C)(C)C`?
Potency [1]: inactive; activity, negative = cell killing [2, 8]: -9.48%; activity, negative = cell killing [2, 9]: -17.5%; activity, negative = cell killing [2, 10]: -4.52%; activity, negative = cell killing [2, 7]: 8.25%; Potency [3]: inactive

For `O=C(O)c1cc(-c2ccccc2)nc2ccccc12`, which Potency [1] is on record?
Its Potency is “inactive”.

What about the activity, negative = cell killing [2, 8] of the same molecule?
The activity, negative = cell killing was -26%.

And the activity, negative = cell killing [2, 9]?
Its activity, negative = cell killing is -24.8%.

And the activity, negative = cell killing [2, 7]?
The activity, negative = cell killing was -23%.

And the max response [5]?
The max response was -0.78%.

What about the outcome [6] of the same molecule?
Its outcome is “inactive”.

What does the source list for `CCCNC(=O)NS(=O)(=O)c1ccc(Cl)cc1`?
Potency [1]: inactive; activity, negative = cell killing [2, 8]: -7.96%; activity, negative = cell killing [2, 9]: 5.01%; activity, negative = cell killing [2, 10]: -11.4%; activity, negative = cell killing [2, 7]: -13.2%; Potency [3]: inactive; max response [5]: -5.97% and -1.04%; outcome [6]: inactive
